Here are results for 16 compounds from PubChem BioAssay (NCATS).

Experiment [1] is described as follows: NFAT Signaling Pathway (AID 444; active means well fitted curve in either direction with a large enough effect, not every such curve was filed as active;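 further: carbachol stimulus at about its EC50 of 1 µM final; on the % scale 0 is the no-effect control and ±100 the full control effect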). The settings on record: Jurkat NFAT-bla M1, carbachol, beta-lactamase ratio, 5 h; at 17.2 µM (top of the series) unless noted. The method in brief:
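Jurkat cells carrying an NFAT-driven β-lactamase reporter and co-transfected muscarinic M1 receptor were treated with compound plus carbachol (1 uM final, an EC50 level) for 5 h at 37 °C. CCF4 loading followed for 1 h at RT; 460/530 nm ratio gave %activity.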

A short description of experiment [2]: Stat Signaling Pathway (AID 446; active means well fitted curve in either direction with a large enough effect, not every such curve was filed as active;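 further: ME-180 cervical cancer cells given 40 pM IL-6 alongside compound; SIE-controlled beta-lactamase reporter measured as 460/530 nm FRET emission ratio; on the % scale 0 is the no-effect control and ±100 the full control effect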). The method in brief: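 Emission at 460 and 530 nm (excitation 405 nm) reports SIE-controlled beta-lactamase in ME-180 cells. Cells received compound with 40 pM IL-6 for 5 hrs at 37 C; data scaled between 300 pM IL-6 and 125 nM JAK-inhibitor controls.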
Experiment [3] deals with Cytochrome P450 2D6 (Homo sapiens) (UniProt P10635). Description: qHTS Assay for Inhibitors and Substrates of Cytochrome P450 2D6 (AID 891). Further: nearly all actives have a fitted effect of over 60% in size. Further: potency means the concentration at half of the fitted maximal effect.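 On activity change, negative = inhibition: luciferin methyl ether substrate demethylated by CYP2D6 with NADPH regeneration; on the % scale 0 is the no-effect control and ±100 the full control effect.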 An outline of the steps:
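Luminescent read-out of luciferin formed by 5 nM human CYP2D6 demethylating 30 uM Luciferin-ME EGE (Km level) over 60 min at room temperature after NADPH regeneration addition. Data normalized to full inhibition by 1.43 uM quinidine.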
For orientation: In qHTS, concentration-response curves come from the screen itself.

In experiment [4] the target is Cytochrome P450 2C9 (Homo sapiens) (UniProt P11712). Description: qHTS Assay for Inhibitors and Substrates of Cytochrome P450 2C9 (AID 883). Further: on the % scale 0 is the no-effect control and ±100 the full control effect; nearly all actives have a fitted effect of over 60% in size. The method in brief:
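A luminogenic readout tracked human CYP2C9 (10nM) converting deoxyluciferin (100uM, at KM) in 25mM KPO4 during 60 min at 37C with regenerated NADPH. Values normalized to 57uM sulphaphenazole as complete inhibition.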

Experiment [5] addresses Cytochrome P450 3A4 (Homo sapiens) (UniProt P08684). The experiment is described as follows: qHTS Assay for Inhibitors and Substrates of Cytochrome P450 3A4 (AID 884). Further: nearly all actives have a fitted effect of over 50% in size. Further: potency means the concentration at half of the fitted maximal effect. On activity change, negative = inhibition: on the % scale 0 is the no-effect control and ±100 the full control effect. An outline of the steps: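 Luminescent readout of luciferin produced by CYP3A4 (20 nM) dealkylation of Luciferin-PPXE, 25 uM (its KM). NADPH-driven reaction ran 60 min at RT after 10 min compound preincubation; data scaled to 57 uM ketoconazole as 100% inhibition.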

The target is the same in experiment [6]. Description: qHTS Assay for Activators of Cytochrome P450 3A4 (AID 885). Further: nearly all actives have a fitted effect of over 65% in size. An outline of the steps: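 Activators are scored by enhanced luminescence from CYP3A4 conversion of luciferin-PPXE (25uM, equal to KM) to luciferin, after 60 min at RT with an NADPH-regenerating system.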
The nature of experiment [7]: S16 Schwann cell PMP22 intronic element firefly luciferase assay (AID 624032). Further: nearly all actives have a fitted effect of over 30% in size. Further: potency means the concentration at half of the fitted maximal effect.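 On activity change, negative = inhibition: plate controls were DMSO for no effect and PTC124 positive control mean for full effect.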 The method in brief:
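Rat S16 Schwann cells stably carrying a PMP22 intronic element-driven Fluc reporter were seeded overnight, then exposed to compounds for 24 h at 37 °C. Luminescence was normalized to PTC124 (positive control) and DMSO (0% activity).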

Another experiment has as its system CP203. The experiment is described as follows: qHTS profiling for inhibitors of Plasmodium falciparum proliferation (AID 504749). Further: nearly all actives have a fitted effect of over 60% in size. Further: potency means the concentration at half of the fitted maximal effect. The settings on record: P. falciparum in erythrocytes, SYBR Green DNA, 72 h; series mostly up to 12.8 µM. The method in brief: (§1)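 Fluorescence of SYBR Green-bound parasite DNA, read at 485/535 nm, served as the growth measure. Infected erythrocytes were cultured with compound 72 h; artemisinin (0.29 uM) and DMSO wells defined the normalization range.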

For a further experiment, the system named is CP215. The description is as above. The settings on record: P. falciparum in erythrocytes, SYBR Green DNA, 72 h; series mostly up to 12.8 µM. The method in brief: as §1
Another experiment concerns CP260. The experiment is described as above. The settings on record: P. falciparum in erythrocytes, SYBR Green DNA, 72 h; series mostly up to 12.8 µM. The method in brief: as §1
A further experiment deals with CP335. The experiment is described as above. The settings on record: P. falciparum in erythrocytes, SYBR Green DNA, 72 h; series mostly up to 12.8 µM. An outline of the steps:
as §1

The test system of the next experiment is DIV17. The description is as above. The settings on record: P. falciparum in erythrocytes, SYBR Green DNA, 72 h; series mostly up to 12.8 µM. The method in brief: as §1
A further experiment concerns GB4. The description is as above. The settings on record: P. falciparum in erythrocytes, SYBR Green DNA, 72 h; series mostly up to 12.8 µM. An outline of the steps: as §1
A further experiment deals with ICS. Described as above. The settings on record: P. falciparum in erythrocytes, SYBR Green DNA, 72 h; series mostly up to 12.8 µM. The method in brief: as §1
Another experiment has as its system W2. The experiment is described as above. The settings on record: P. falciparum in erythrocytes, SYBR Green DNA, 72 h; series mostly up to 12.8 µM. An outline of the steps: as §1
The nature of experiment [8]: Confirmation and Secondary Assay for Modulators of Hemoglobin Beta Chain Splicing at IVS2 654 locus (AID 910).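 Further: per-well total GFP intensity by laser scanning cytometry after 2-day treatment; % of control where 0% means no effect.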 An outline of the steps:
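HeLa cells stably carrying EGFP interrupted by mutant beta-globin IVS2-654 intron (CMV-driven) were treated with compound for 2 days at 37C; corrected splicing was scored as total peak GFP intensity per well (488 nm excitation, 500-520 nm emission).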

Experiment [9] in a line: Confirmation and Secondary Assay for Modulators of Hemoglobin Beta Chain Splicing at IVS2 705 locus (AID 930).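 Further: HeLa cells stably expressing the EGFP-705 splicing reporter; GFP fluorescence per well restored by corrected splicing of the IVS2-705 intron in EGFP; % of control where 0% means no effect.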 The method in brief: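 First, HeLa EGFP-705 cells are seeded at 500/well in Optimem with 2% FCS and left overnight. Next, compound or DMSO is added for 2 days. Finally wells are laser-scanned and total peak GFP intensity scored.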
The nature of experiment [10]: S16 Schwann cell viability assay (CellTiter-Glo assay) (AID 624031).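 Further: native untransfected S16 rat Schwann cells; plate controls were DMSO-treated cells for no effect and cell-free wells for full effect; nearly all actives have a fitted effect of over 70% in size.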 An outline of the steps:
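Counter-screen for cytotoxicity: parental S16 rat Schwann cells lacking the PMP22 reporters, treated 24 h with compound, viability from cellular ATP by CellTiter-Glo luminescence, normalized to DMSO (0%) and no-cell wells.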
(ATP-based viability assays read luminescence as a measure of living cells.)

The subject of another experiment is DFO2036. Description: qHTS profiling for inhibitors of Plasmodium falciparum proliferation (AID 504749). Further: nearly all actives have a fitted effect of over 60% in size. Further: potency means the concentration at half of the fitted maximal effect. The settings on record: P. falciparum in erythrocytes, SYBR Green DNA, 72 h; series mostly up to 12.8 µM. An outline of the steps: as §1
In the next experiment the test system is 7G8. Described as above. The settings on record: P. falciparum in erythrocytes, SYBR Green DNA, 72 h; series mostly up to 12.8 µM. The method in brief:
as §1

SMILES strings stand for the structures. Unmarked numbers belong to inactive results. Inconclusive results are not listed. The source made the active and inactive calls. Unless noted, the call rests on the fitted dose curve; in most records, active means well fitted curve in the direction sought with a large enough effect; inconclusive means small, poorly fitted or top-dose-only effect, or another doubt; inactive means no such curve, though single readings can be large; an effect the other way counts as inactive or inconclusive.

Cytochrome P450 3A4 (Homo sapiens), sequence (P08684 whole entry, looked up): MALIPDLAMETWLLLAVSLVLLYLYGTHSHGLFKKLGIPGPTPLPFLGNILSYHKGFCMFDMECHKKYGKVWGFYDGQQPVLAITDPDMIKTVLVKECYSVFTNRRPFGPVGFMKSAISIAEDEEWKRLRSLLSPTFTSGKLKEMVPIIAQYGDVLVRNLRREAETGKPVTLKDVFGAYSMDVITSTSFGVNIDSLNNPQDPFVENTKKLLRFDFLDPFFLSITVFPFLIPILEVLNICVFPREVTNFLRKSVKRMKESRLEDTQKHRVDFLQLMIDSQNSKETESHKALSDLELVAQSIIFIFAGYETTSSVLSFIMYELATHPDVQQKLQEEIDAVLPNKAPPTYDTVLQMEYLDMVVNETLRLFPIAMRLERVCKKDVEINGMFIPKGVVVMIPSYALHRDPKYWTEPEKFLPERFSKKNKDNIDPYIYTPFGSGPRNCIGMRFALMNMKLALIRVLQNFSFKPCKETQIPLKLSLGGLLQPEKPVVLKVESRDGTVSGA
Cytochrome P450 2D6 (Homo sapiens), sequence (P10635 whole entry, looked up): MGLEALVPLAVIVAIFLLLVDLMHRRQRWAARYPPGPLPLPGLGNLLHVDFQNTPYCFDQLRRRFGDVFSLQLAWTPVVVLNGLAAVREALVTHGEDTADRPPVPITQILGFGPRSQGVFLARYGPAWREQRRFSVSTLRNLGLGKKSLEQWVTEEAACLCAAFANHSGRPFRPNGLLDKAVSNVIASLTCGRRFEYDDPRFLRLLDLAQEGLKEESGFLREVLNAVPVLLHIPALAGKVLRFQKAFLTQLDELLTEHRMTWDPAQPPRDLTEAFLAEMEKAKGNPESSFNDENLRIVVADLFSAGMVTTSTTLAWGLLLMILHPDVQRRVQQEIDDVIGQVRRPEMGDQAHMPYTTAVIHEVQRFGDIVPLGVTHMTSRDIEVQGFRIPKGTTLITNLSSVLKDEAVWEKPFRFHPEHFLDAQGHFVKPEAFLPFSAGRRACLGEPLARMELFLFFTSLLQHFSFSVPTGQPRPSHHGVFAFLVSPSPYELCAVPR
Cytochrome P450 2C9 (Homo sapiens), sequence (P11712 whole entry, looked up): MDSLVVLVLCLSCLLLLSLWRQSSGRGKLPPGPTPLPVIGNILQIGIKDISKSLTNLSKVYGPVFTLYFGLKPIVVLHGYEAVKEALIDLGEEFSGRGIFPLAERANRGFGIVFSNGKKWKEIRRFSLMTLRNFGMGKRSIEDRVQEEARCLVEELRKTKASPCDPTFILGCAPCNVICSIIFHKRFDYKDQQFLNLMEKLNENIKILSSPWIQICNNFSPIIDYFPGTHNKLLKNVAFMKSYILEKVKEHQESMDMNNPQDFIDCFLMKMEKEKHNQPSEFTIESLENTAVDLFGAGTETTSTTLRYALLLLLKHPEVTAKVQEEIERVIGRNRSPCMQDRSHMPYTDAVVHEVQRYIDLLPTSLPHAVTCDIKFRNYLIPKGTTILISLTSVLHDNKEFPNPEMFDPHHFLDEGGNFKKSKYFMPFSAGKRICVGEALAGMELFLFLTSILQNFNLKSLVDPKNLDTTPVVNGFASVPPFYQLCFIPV

For the compound `C=N[C@H](C(=O)N[C@@H]1C(=O)N2[C@@H]1SC(C)(C)[C@@H]2C(=O)O)c1ccccc1`, the activity change, negative = inhibition in experiment [1] is -0.342%.

On to `O=C1C=CC(=O)c2c1ccc1c2ccc2ccccc21`, for which the activity change, negative = inhibition in experiment [1] is -25.7% (active).

As for `Clc1cnccn1`, the activity change, negative = inhibition in experiment [1] is -22.8%. In addition, the call in experiment [2] was inactive.

For `C1CCC(C(C[C@@H]2CCCCN2)C2CCCCC2)CC1`, the call in experiment [2] was inactive. In addition, the Potency in [3] is 501 nM (active).

With `Nc1ncnc2c1ncn2[C@@H]1O[C@H](COP(=O)(O)O)[C@@H](O)[C@@H]1O`, in [1], the activity change, negative = inhibition was -4.61%. Further, the Potency entry in [4], in experiment [5] and in experiment [3] was “inactive” in each case.

`CCN(CC)CCOC(=O)[C@@H](c1ccccc1)C1CCCCC1`: in experiment [2], the result was inactive. For the same compound, the Potency entry in [6] was “inactive”. Moreover, in experiment [3], the Potency was 631 nM (active).

In the case of `C[C@H](CCC(=O)NCC(=O)O)[C@H]1CC[C@H]2[C@H]3[C@@H](C[C@@H](O)[C@]12C)[C@]1(C)CC[C@H](O)C[C@@H]1C[C@@H]3O`, in experiment [1], the activity change, negative = inhibition is 15.3%. The result in [2] was inactive.

For `C[C@@H]1Cc2ccccc2N1NC(=O)c1ccc(Cl)c(S(N)=O)c1` (stereo partly specified), in experiment [1], the activity change, negative = inhibition was 6.1%. In addition, in experiment [7], the Potency was 3460 nM (active). Moreover, the Potency entry in the experiment on CP203, in the experiment with CP215, with CP260, in the experiment with CP335, in the experiment on DIV17 and in the experiment on GB4 was “inactive” in each case. The Potency entry in the experiment with ICS and with W2 was “inactive” each time.

`N#Cc1cccc(-c2cncnc2-n2ccnc2)c1`: the activity change, negative = inhibition in experiment [1] was -7.66% [at 7.69 µM]. The Potency in experiment [5] is 2510 nM (active). Also, the Potency result in [8] and in experiment [9] was “inactive” throughout.

Consider `Cc1nccn1C[C@@H]1CCc2c(c3ccccc3n2C)C1=O`, for which, in [1], the activity change, negative = inhibition was -26.8%. Further, in experiment [2], the compound was called inactive.

On to `O=C(O)[C@@H]1[C@@H]2C[C@H]3c4[nH]c5ccccc5c4CCN3C[C@@H]2CC[C@@H]1O`, for which, in [1], the activity change, negative = inhibition is -27%. The compound was classed as inactive in [10]. For the same compound, the Potency result (in [7]; in the experiment with CP203) was “inactive” in each case. In the experiment with DIV17, the Potency is 5730 nM (active).

As for `CCC(=O)O[C@@H]1[C@H](C)O[C@H](O[C@H]2[C@@H](N(C)C)[C@H](O)[C@@H](O[C@@H]3[C@@H](CC=O)C[C@@H](C)[C@@H](O)/C=C\C=C/C[C@@H](C)OC(=O)C[C@@H](OC(=O)CC)[C@H]3OC)O[C@H]2C)C[C@]1(C)O`, the activity change, negative = inhibition in experiment [1] was 3.96%. Also, the call in experiment [2] and in experiment [10] was inactive. The Potency entry (in experiment [7]; in the experiment with DFO2036; in the experiment with GB4) was “inactive” throughout. For the same compound, in the experiment on W2, the Potency is 2030 nM (active).

Consider `CCOC(=O)Oc1c(OC)cc(C(=O)O[C@H]2C[C@H]3CN4CCc5c([nH]c6cc(OC)ccc56)[C@@H]4C[C@H]3[C@@H](C(=O)OC)[C@@H]2OC)cc1OC`, for which, in [1], the activity change, negative = inhibition is -2.78%. For the same compound, the compound was classed as inactive in experiment [2]. In addition, the Potency with 7G8 was 2510 nM (active); in the experiment on CP260 it was 2510 nM (active); in the experiment on DIV17 it was 5730 nM (active); with GB4, 6420 nM (active); in the experiment with ICS, 2820 nM (active); in the experiment with W2 it was 2560 nM (active).

Regarding `NCC[C@H](O)C(=O)N[C@H]1C[C@@H](N)[C@@H](O[C@H]2O[C@@H](CN)[C@@H](O)[C@@H](O)[C@@H]2O)[C@@H](O)[C@@H]1O[C@H]1O[C@@H](CO)[C@@H](O)[C@@H](N)[C@@H]1O`, the activity change, negative = inhibition in [1] is -4.44%. Besides, the compound was classed as inactive in experiment [2].

As for `CCN(CC)[C@@H](C)CN1c2ccccc2Sc2ccccc21`, the compound was called inactive in [2] and in experiment [10]. For the same compound, the Potency in [3] was 158 nM (active); in the experiment on GB4, 5730 nM (active). The Potency result with CP215 and in the experiment with DFO2036 was “inactive” throughout.

For the compound `CC[C@@H]1OC(=O)[C@H](C)[C@H](O[C@@H]2C[C@](C)(OC)[C@H](O)[C@H](C)O2)[C@H](C)[C@H](O[C@@H]2O[C@@H](C)C[C@@H](N(C)C)[C@@H]2O)[C@](C)(O)C[C@H](C)[C@@H]2N[C@H](COCCOC)O[C@H]([C@@H]2C)[C@]1(C)O`, the activity change, negative = inhibition in [1] is -16.7%. Also, in experiment [2], the outcome was inactive.
